# Tested on: TDF
# Test: cell number relative to DMSO (% of DMSO); higher = more cells (less growth inhibition / toxicity)
# Conditions: concentration: 10 µM; 24 h
# Method in brief: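 HCC1569 and TDF cells (800 per well, 384-well plates, RPMI with 10% FBS) were treated with compounds at 10 µM for 24 h at 37 °C, in triplicate. Cells were fixed in 3.7% formaldehyde and stained with a rabbit anti-H1.0 antibody, an AlexaFluor 647 secondary and DAPI; six fields per well were imaged at ×10. H1.0 nuclear intensity or cell number is expressed as percent of the plate DMSO control, taking the median of replicates. HCC1569 values were smoothed for positional effects.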
# 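Note: TDF denotes transformed human dermal fibroblasts of mesenchymal origin.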
row,Structure (SMILES),cell number
1,Oc1cc2c(cc1O)C(c1ccccc1)CNCC2 (racemic),113
2,O=c1oc2c(O)c(O)cc3c(=O)oc4c(O)c(O)cc1c4c23 [Ellagic acid],106
3,CC(C)CN(CC(O)C(Cc1ccccc1)NC(=O)OC1CCOC1)S(=O)(=O)c1ccc(N)cc1 (centres undefined) [Amprenavir],101
4,O=C1CCC(N2C(=O)c3ccccc3C2=O)C(=O)N1 (racemic),108
5,COc1cc2ncnc(Nc3ccc(NC(=O)c4ccccc4)cc3)c2cc1OC [Aurora Kinase Inhibitor II],54.8
6,Cn1c(=O)c2[nH]cnc2n(C)c1=O [Theophylline],95.5
7,COc1ccc2c(c1)c(CC(=O)O)c(C)n2Cc1ccc(F)cc1 [1-(4-Fluorobenzyl)-5-methoxy-2-methylindole-3-acetic acid],95.2
8,COC(C)(C)CCCC(C)CC=CC(C)=CC(=O)O (centres undefined) [Methoprene acid],91.9
9,Cl.Nc1nc2ccc(OC(F)(F)F)cc2s1 [Riluzole.HCl],89.9
10,CN(C)CCCN1c2ccccc2CCc2ccc(Cl)cc21.Cl [Clomipramine hydrochloride],102
11,COc1cc(/C=C/C(=O)O)ccc1O [Ferulic acid],97.3
12,C[N+](C)(C)CCCCCC[N+](C)(C)C.[Cl-].[Cl-] [Hexamethonium dichloride],99.9
13,Cl.Nc1cc(Nc2ccc(S(N)(=O)=O)cc2)ncn1,93.3
14,COc1ccc2c(c1OC)C(=O)OC2C1c2c(cc3c(c2OC)OCO3)CCN1C (racemic),96.2
